Data taken from PubChem BioAssay.
For part of these data: Potency and affinity values are given separately. The source made the active and inactive calls.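 Rule for the calls, unless noted: active = calcium signal cut by more than 3 SD below the full-agonist control yet still positive, in both repeats and the earlier primary screen; inactive = the rest.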

Columns and labels:
[1] = tested on: TRPC4 beta (transient receptor potential cation channel C4), mouse; experiment: activators of mouse TRPC4 channel, confirmation, cell-based, Fluo4 calcium, HEK293 TRPC4beta/mu-opioid, duplicates, 10 µM (AID 2426;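 active = fluorescence ratio normalized to control raised more than 50% in primary screen plus both repeat runs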;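 for activation: percent rise of integrated ratio over buffer wells lacking compound which define 0%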); conditions: Fluo4 calcium fluorescence, at 10 µM; stronger effect = higher value
[2] = tested on: transient receptor potential cation channel C4 beta (TRPC4), mouse; experiment: activators of mouse TRPC4 channel, confirmation, cell-based, second round, Fluo4, HEK293 TRPC4beta/mu-opioid, 1 µM (AID 2461;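 active = primary screen active and over 50% activation in each of two duplicate runs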); conditions: Fluo4 calcium fluorescence, at 1 µM; stronger effect = higher value
[3] = tested on: TRPC4 (transient receptor potential cation channel C4 beta), mouse; experiment: positive allosteric modulators of mouse TRPC4, confirmation, cell-based, second round, Fluo-4, HEK293 TRPC4beta/mu-opioid, 1 µM (AID 2554;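 active = primary screen hit whose fluorescence ratio, in both repeats, exceeds the weak agonist control mean by 3 SD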); conditions: DAMGO EC20, Fluo-4 calcium flux, at 1 µM; stronger effect = higher value
[4] = tested on: TRPC4 beta (transient receptor potential cation channel C4), mouse; experiment: positive allosteric modulators of mouse TRPC4, confirmation, cell-based, Fluo-4, HEK293 TRPC4beta/mu-opioid (AID 2555;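 active = primary screen hit whose calcium fluorescence ratio, in both repeats, exceeds the weak agonist control mean by 3 SD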); conditions: DAMGO EC20, Fluo-4 calcium flux, at 10 µM; stronger effect = higher value
[5] = target: Short transient receptor potential channel 4 (Mus musculus) (UniProt Q9QUQ5); experiment: inhibitors of mouse TRPC4 channel, confirmation, cell-based, Fluo4, HEK293 TRPC4beta/mu-opioid (AID 2636); conditions: DAMGO, Fluo4 calcium flux, at 10 µM; stronger effect = higher value
Short transient receptor potential channel 4 (Mus musculus), sequence (Q9QUQ5 whole entry, looked up): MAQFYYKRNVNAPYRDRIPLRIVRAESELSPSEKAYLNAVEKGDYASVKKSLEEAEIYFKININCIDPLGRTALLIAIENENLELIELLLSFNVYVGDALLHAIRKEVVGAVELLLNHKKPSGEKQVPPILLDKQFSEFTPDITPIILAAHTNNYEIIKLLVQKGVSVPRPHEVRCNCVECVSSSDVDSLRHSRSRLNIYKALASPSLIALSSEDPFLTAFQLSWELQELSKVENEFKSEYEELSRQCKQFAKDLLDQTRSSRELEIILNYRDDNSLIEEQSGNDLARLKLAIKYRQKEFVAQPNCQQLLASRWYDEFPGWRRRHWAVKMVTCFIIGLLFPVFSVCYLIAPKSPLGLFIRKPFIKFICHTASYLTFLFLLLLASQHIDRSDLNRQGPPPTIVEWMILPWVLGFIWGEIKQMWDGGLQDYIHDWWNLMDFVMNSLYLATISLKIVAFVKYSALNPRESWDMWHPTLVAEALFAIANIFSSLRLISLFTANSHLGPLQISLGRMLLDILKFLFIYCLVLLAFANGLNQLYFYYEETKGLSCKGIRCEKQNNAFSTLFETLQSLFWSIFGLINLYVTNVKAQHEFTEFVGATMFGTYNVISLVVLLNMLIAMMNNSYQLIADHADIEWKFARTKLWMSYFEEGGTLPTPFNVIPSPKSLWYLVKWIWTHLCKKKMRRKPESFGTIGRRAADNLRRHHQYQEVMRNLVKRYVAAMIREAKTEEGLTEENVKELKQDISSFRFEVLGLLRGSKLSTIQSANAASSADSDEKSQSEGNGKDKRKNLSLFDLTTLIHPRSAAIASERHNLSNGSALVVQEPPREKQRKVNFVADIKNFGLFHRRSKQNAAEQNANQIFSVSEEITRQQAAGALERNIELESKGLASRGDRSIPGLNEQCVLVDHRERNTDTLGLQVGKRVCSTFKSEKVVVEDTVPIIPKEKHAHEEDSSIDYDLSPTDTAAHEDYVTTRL

[6] = target: Short transient receptor potential channel 4 (Mus musculus) (UniProt Q9QUQ5); experiment: inhibitors of mouse TRPC4 channel, confirmation, cell-based, second round, Fluo4, HEK293 TRPC4beta/mu-opioid, 1 µM (AID 2637;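 active = calcium signal ratio cut to more than 3 SD under the fully stimulated control mean yet still positive, in both repeats and the primary screen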); conditions: Fluo4 calcium flux, DAMGO, at 1 µM; stronger effect = higher value
[7] = target: Short transient receptor potential channel 4 (Mus musculus) (UniProt Q9QUQ5); experiment: mouse TRPC4 channel activators, dose response, cell-based, HEK293 TRPC4/mu-opioid, Fluo-4 calcium (AID 434937;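 active = primary screen activator hit with a dose response curve and TRPC4 channel activation at any tested dose; inactive = no activation, no dose response, or not a primary hit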)
[8] = target: Short transient receptor potential channel 4 (Mus musculus) (UniProt Q9QUQ5); experiment: TRPC4 positive allosteric modulators, dose response, cell-based, HEK293 TRPC4/mu-opioid, Fluo-4 calcium, EC20 DAMGO (AID 434941;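 active = earlier screen potentiator hit that boosts the TRPC4 ion channel at some dose, with a dose response; inactive = no potentiation, no dose response, or not a prior hit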;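 note: calcium entry triggered by an EC20 dose of DAMGO at the co-expressed mu-opioid receptor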)
[9] = target: Short transient receptor potential channel 4 (Mus musculus) (UniProt Q9QUQ5); experiment: mouse TRPC4 channel inhibitors, dose response, cell-based, HEK293 TRPC4/mu-opioid, Fluo-4 calcium (AID 434942;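 active = primary screen inhibitor hit that blocks the TRPC4 channel at some tested dose, yielding a dose curve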)
[10] = target: Short transient receptor potential channel 6 (Mus musculus) (UniProt Q61143); experiment: inhibition of mouse TRPC6 channel, confirmation, selectivity assay for TRPC4 inhibitor project, cell-based, HEK293, membrane potential dye, duplicate (AID 434948;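 active = active in primary screen and both duplicates, each dropping signal beyond three positive-control SD with fluorescence still positive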); conditions: HEK293 TRPC6, membrane potential dye fluorescence, at 10 µM, stimulated with maximal-effect acetylcholine; stronger effect = higher value
Short transient receptor potential channel 6 (Mus musculus), sequence (Q61143 whole entry, looked up): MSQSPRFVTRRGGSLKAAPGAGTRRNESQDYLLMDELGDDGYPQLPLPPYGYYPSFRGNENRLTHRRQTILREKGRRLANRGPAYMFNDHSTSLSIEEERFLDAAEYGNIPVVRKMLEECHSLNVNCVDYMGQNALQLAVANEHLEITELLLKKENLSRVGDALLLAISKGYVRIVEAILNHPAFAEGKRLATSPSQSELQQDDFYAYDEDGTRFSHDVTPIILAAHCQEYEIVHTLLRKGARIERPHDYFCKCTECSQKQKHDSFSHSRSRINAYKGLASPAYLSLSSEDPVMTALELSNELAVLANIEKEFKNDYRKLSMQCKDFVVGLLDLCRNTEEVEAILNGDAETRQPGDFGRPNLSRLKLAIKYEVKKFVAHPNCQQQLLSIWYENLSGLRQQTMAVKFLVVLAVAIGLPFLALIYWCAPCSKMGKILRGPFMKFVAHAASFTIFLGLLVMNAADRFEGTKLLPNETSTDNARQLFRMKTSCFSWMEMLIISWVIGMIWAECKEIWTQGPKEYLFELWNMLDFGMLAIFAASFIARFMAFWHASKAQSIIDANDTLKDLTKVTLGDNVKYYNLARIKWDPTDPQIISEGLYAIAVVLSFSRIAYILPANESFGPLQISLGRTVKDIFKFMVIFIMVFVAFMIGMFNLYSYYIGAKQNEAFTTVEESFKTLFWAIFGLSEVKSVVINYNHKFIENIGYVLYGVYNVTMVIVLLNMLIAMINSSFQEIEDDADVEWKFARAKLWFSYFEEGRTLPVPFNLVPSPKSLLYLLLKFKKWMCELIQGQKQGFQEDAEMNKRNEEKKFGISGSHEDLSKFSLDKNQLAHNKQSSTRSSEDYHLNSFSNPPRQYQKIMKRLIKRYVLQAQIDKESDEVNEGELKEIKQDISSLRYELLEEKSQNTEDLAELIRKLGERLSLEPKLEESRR

[11] = target: Short transient receptor potential channel 6 (Mus musculus) (UniProt Q61143); experiment: activation of mouse TRPC6 channel, confirmation, selectivity assay for TRPC4 activator project, cell-based, HEK293, membrane potential dye, duplicate (AID 434950;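 active = membrane potential signal rise above negative control mean plus 3 SD in both duplicates, also active in the earlier TRPC4 screen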); conditions: HEK293 TRPC6, membrane potential fluorescence, at 10 µM; stronger effect = higher value
[12] = target: Short transient receptor potential channel 6 (Mus musculus) (UniProt Q61143); experiment: TRPC6 potentiation by TRPC4 potentiator hits, confirmation, selectivity assay for TRPC4 potentiator project, HEK293 cells, membrane potential dye, duplicate (AID 434952;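 active = compound raising the membrane signal above positive-control mean plus 3 SD in both repeats, and a primary screen hit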); conditions: HEK293 TRPC6, membrane potential dye fluorescence, at 10 µM, maximal acetylcholine added after compound; stronger effect = higher value
[13] = target: Short transient receptor potential channel 4 (Mus musculus) (UniProt Q9QUQ5); experiment: calcium flux activators in TRPC4/5HT1a cells, counter-screen for TRPC4 activator project, cell-based, second counter screen, HEK293 TRPC4/5HT1a, Fluo-4 (AID 434977;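 active = calcium signal rise above buffer-control mean plus 5 SD in both duplicates, and also a hit in the primary screen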;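 for activation: plate controls were assay buffer for no effect and maximal serotonin response for full effect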); conditions: Fluo-4 calcium flux, at 10 µM; stronger effect = higher value
[14] = calcium flux inhibitors in TRPC4/5HT1a cells, confirmation, counter-screen for TRPC4 inhibitor project, cell-based, second counter screen, HEK293 TRPC4/5HT1a, Fluo-4 (AID 434978;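 active = primary screen active whose calcium signal fell more than 3 SD beyond the full-serotonin control mean in both duplicate plates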;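 for outcome: serotonin given first at submaximal then at maximal dose after compound preincubation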); conditions: Fluo-4 calcium flux, at 10 µM, serotonin added to trigger calcium flux; stronger effect = higher value
[15] = tested on: TRPC4 (mouse), co-expressed with 5HT1a in HEK293; experiment: calcium flux potentiators in TRPC4/5HT1a cells, confirmation, counter-screen for TRPC4 potentiator project, cell-based, second counter screen, HEK293 TRPC4/5HT1a, Fluo-4 (AID 434979;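 active = signal rise over 3 SD above mean of control wells given weak agonist, in both repeats and first screen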); conditions: Fluo-4 calcium flux, at 10 µM, serotonin added at its EC20 dose; stronger effect = higher value
[16] = calcium flux activation in mu-opioid HEK293 cells, confirmation, counter-screen for TRPC4 activator project, cell-based, HEK293 mu-opioid receptor line (AID 449723;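 active = hit in primary screen, with calcium signal over 5 SD above buffer well mean in both duplicates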;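 note: counter screen cells carry the mu-opioid receptor alone and lack TRPC4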); conditions: Fluo-4 calcium fluorescence, at 10 µM; stronger effect = higher value
[17] = calcium flux enhancement in mu-opioid HEK293 cells, confirmation, counter-screen for TRPC4 allosteric potentiator project, cell-based, HEK293 mu-opioid receptor line (AID 449724;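 active = calcium signal rise more than 3 SD above the low-dose agonist control mean, in both duplicate plates and the primary screen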); conditions: Fluo-4 calcium flux, at 10 µM, compound added before EC20 DAMGO stimulus; stronger effect = higher value

C/C(=N\N1CCN(C)CC1)c1ccc(Cl)c(Cl)c1
inactive: outcome [1] | outcome [2] | outcome [3] | outcome [4] | outcome [5] | outcome [6] | outcome [7] | outcome [8] | outcome [9] | outcome [10] | outcome [11] | outcome [12] | outcome [13] | outcome [14] | outcome [16] | outcome [17]
active: potentiation [15] 13.3%

CCCCN(C)CCNC(=O)C1CCCN(S(=O)(=O)c2cccc3nsnc23)C1 (stereo not given)
inactive: outcome [1] | outcome [2] | outcome [4] | outcome [5] | outcome [6] | outcome [7] | outcome [8] | outcome [9] | outcome [10] | outcome [11] | outcome [12] | outcome [13] | outcome [14] | outcome [16] | outcome [17]
active: potentiation [3] 11% | potentiation [15] 7.12%

CCC(CC)c1nnc(NC(=O)c2c(C)nn(Cc3ccccc3Cl)c2C)s1
inactive: outcome [1] | outcome [2] | outcome [3] | outcome [4] | outcome [5] | outcome [6] | outcome [7] | outcome [8] | outcome [9] | outcome [10] | outcome [11] | outcome [12] | outcome [13] | outcome [14] | outcome [16] | outcome [17]
active: potentiation [15] 36.2%

CN(C)c1ccc(C(=S)N2CCN(c3ccc([N+](=O)[O-])cc3)CC2)cc1
inactive: outcome [1] | outcome [2] | outcome [3] | outcome [4] | outcome [5] | outcome [6] | outcome [7] | outcome [8] | outcome [9] | outcome [10] | outcome [11] | outcome [12] | outcome [13] | outcome [14] | outcome [16] | outcome [17]
active: potentiation [15] 8.7%

c1ccc(-c2nc(NCc3cccnc3)c3ccccc3n2)cc1
active: inhibition [5] 89% | inhibition [14] 36.3%
inactive: outcome [1] | outcome [2] | outcome [3] | outcome [4] | outcome [6] | outcome [7] | outcome [8] | outcome [9] | outcome [10] | outcome [11] | outcome [12] | outcome [13] | outcome [15] | outcome [16] | outcome [17]

Cn1c(SCCOc2ccccc2F)nc2ccccc2c1=O
active: potentiation [4] 10%
inactive: outcome [1] | outcome [2] | outcome [3] | outcome [5] | outcome [6] | outcome [7] | outcome [8] | outcome [9] | outcome [10] | outcome [11] | outcome [12] | outcome [13] | outcome [14] | outcome [15] | outcome [16] | outcome [17]

O=C1CC2(CCN(S(=O)(=O)c3ccccc3F)CC2)Oc2ccccc21
active: potentiation [4] 21% | potentiation [15] 34.2%
inactive: outcome [1] | outcome [2] | outcome [3] | outcome [5] | outcome [6] | outcome [7] | outcome [8] | outcome [9] | outcome [10] | outcome [11] | outcome [12] | outcome [13] | outcome [14] | outcome [16] | outcome [17]

N=C(N)SCc1cn2ccccc2n1
active: potentiation [15] 8.53%
inactive: outcome [1] | outcome [2] | outcome [3] | outcome [4] | outcome [5] | outcome [6] | outcome [7] | outcome [8] | outcome [9] | outcome [10] | outcome [11] | outcome [12] | outcome [13] | outcome [14] | outcome [16] | outcome [17]

CN1CCCN(Cc2cccc3ccccc23)CC1
active: potentiation [3] 34% | potentiation [15] 28.3%
inactive: outcome [1] | outcome [2] | outcome [4] | outcome [5] | outcome [6] | outcome [7] | outcome [8] | outcome [9] | outcome [10] | outcome [11] | outcome [12] | outcome [13] | outcome [14] | outcome [16] | outcome [17]

COC(=O)[C@@]12CCCCN1[C@H](c1ccc(-c3ccc(C(C)=O)cc3)cc1)[C@@H]1C(=O)N(C)C(=O)[C@@H]12
inactive: outcome [1] | outcome [2] | outcome [3] | outcome [4] | outcome [5] | outcome [6] | outcome [7] | outcome [8] | outcome [9] | outcome [10] | outcome [11] | outcome [12] | outcome [13] | outcome [14] | outcome [15] | outcome [16] | outcome [17]

Oc1cccc(C(=S)N2CCN(Cc3ccccc3)CC2)c1
inactive: outcome [1] | outcome [2] | outcome [3] | outcome [4] | outcome [5] | outcome [6] | outcome [7] | outcome [8] | outcome [9] | outcome [10] | outcome [11] | outcome [12] | outcome [13] | outcome [14] | outcome [15] | outcome [16] | outcome [17]

COc1cc(=O)n2c(-c3ccccc3)csc2n1
inactive: outcome [1] | outcome [2] | outcome [3] | outcome [4] | outcome [6] | outcome [7] | outcome [8] | outcome [9] | outcome [10] | outcome [11] | outcome [12] | outcome [13] | outcome [14] | outcome [15] | outcome [16] | outcome [17]
active: inhibition [5] 39%

Fc1ccc2c(c1)C(c1ccncc1)=NNC(c1ccc(Cl)cc1)=N2
inactive: outcome [1] | outcome [2] | outcome [3] | outcome [4] | outcome [5] | outcome [6] | outcome [7] | outcome [8] | outcome [9] | outcome [10] | outcome [11] | outcome [12] | outcome [13] | outcome [14] | outcome [15] | outcome [16] | outcome [17]

CN(C)CCCNc1c2c(nc3cc(-c4cccc(F)c4)nn13)CCC2
inactive: outcome [2] | outcome [3] | outcome [4] | outcome [5] | outcome [6] | outcome [7] | outcome [8] | outcome [9] | outcome [10] | outcome [11] | outcome [12] | outcome [13] | outcome [14] | outcome [15] | outcome [16] | outcome [17]
active: activation [1] 81%

CCOC(=O)c1cn(Cc2ccccc2)c(C(=O)OC(C)(C)C)c1O
inactive: outcome [1] | outcome [2] | outcome [3] | outcome [4] | outcome [5] | outcome [6] | outcome [7] | outcome [8] | outcome [9] | outcome [10] | outcome [11] | outcome [12] | outcome [14] | outcome [15] | outcome [17]
active: activation [13] 54.1% | activation [16] 21.1%
